# In PubChem BioAssay (Tox21):
# Records with an inconclusive call do not appear. Activity calls are given as the source filed them. Calls follow the shape of the full dose curve.
# Target: Vitamin D3 receptor (Homo sapiens) (UniProt P11473)
# Experiment: qHTS assay to identify small molecule agonists of the vitamin D receptor (VDR) signaling pathway (AID 743222)
# Conditions: HEK293T VDR-UAS-bla, beta-lactamase FRET ratio, 16 h; series mostly up to 63.5 µM
# From the text: National Center for Advancing Translational Sciences [NCATS]
# NIH Chemical Genomics Center [NCGC]
# U.S. Environmental Protection Agency [EPA]
# National Institutes of Environmental Health Sciences [NIEHS]
# National Toxicology Program [NTP]
# U.S. Food and Drug Administration [FDA]
# The vitamin D receptor (VDR), a member of nuclear hormone receptor superfamily, plays a critical role in calcium homeostasis and bone metabolism. It is also involved in cell differentiation and growth, and thrombogenicity.
# Tox21 Assay Protocol Summary:
# VDR-bla cells were dispensed at 2,000 cells/6 uL/well into black wall/clear-bottom 1536-well plates using a Multidrop Combi (Thermo Fisher Scientific, Waltham, MA) dispenser. After the assay plates were incubated at a 37C and 5% CO2 for 4 h, 23 nL of compounds dissolved in DMSO, positive controls or DMSO only was transferred to the assay plate by a Pintool station (Kalypsys, San Diego, CA). The plates were incubated at 37C and 5% CO2 for 16 h. After 1 uL of LiveBLAzerTM B/G FRET substrate was added using a Bioraptr Flying Reagent Dispenser (FRD) workstation (Beckman Coulter, Indianapolis, IN, USA), the plates were incubated at room temperature for 2 h, and fluorescence intensity was measured by an Envision plate reader (PerkinElmer, Shelton, CT).
# % is scaled to controls: 0 for no effect and ±100 for the full control effect.
# Chain of Vitamin D3 receptor (Homo sapiens) (P11473 whole entry, looked up): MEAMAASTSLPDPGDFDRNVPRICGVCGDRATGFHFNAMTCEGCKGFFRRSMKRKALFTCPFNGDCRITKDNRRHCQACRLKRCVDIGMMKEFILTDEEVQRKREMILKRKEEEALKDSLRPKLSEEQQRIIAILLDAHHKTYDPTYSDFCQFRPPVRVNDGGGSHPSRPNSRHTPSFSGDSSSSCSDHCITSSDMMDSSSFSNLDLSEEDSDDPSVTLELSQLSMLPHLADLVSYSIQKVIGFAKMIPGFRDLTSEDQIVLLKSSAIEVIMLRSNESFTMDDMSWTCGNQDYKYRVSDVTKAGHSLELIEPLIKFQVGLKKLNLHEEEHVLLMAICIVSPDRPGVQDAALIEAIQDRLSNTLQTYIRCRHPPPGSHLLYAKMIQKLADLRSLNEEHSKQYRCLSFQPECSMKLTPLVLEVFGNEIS
Structure (SMILES),outcome,activation
CC(C)(O)Cc1ccccc1,inactive,–
CCCC(=O)O[C@]1(C(=O)CCl)[C@@H](C)C[C@H]2[C@@H]3CCC4=CC(=O)C=C[C@]4(C)[C@@]3(F)C(=O)C[C@@]21C,inactive,–
CCCCc1ccc2cccc(S(=O)(=O)O)c2c1,inactive,–
CCCCCCC(CCCCCCCCCCC(=O)OCC(COC(C)=O)OC(C)=O)OC(C)=O (stereo not given),inactive,–
O=C(O)c1ccccc1-c1ccc(C(F)(F)F)cc1,inactive,–
CCn1c(=O)c2c(nc(/C=C/c3ccc(OC)c(OC)c3)n2C)n(CC)c1=O,inactive,–
CCCOCC(C)OCC(C)O (stereo not given),inactive,–
COC(=O)C1=C(C)NC(C)=C(C(=O)OCC(C)=O)C1c1ccccc1[N+](=O)[O-] (stereo not given),inactive,–
COCCOC(=O)CC#N,inactive,–
CCOC(=O)Nc1ccc2c(c1)N(C(=O)CCN1CCOCC1)c1ccccc1S2,inactive,–
C=CC(=O)N1CCOCC1,inactive,–
C=C(C)C(=O)NCCC[N+](C)(C)C,inactive,–
CN(C)N=Nc1ccccc1,inactive,–
CCCCC=O,inactive,–
CC(C)(O)c1ccccc1,inactive,–
O=C(O)C1CCC1,inactive,–
CCCCCCCCCCCCCCCCCC(=O)OCCCCCCCCCCCCCC(C)C,inactive,–
NS(=O)(=O)c1cc(C2(O)NC(=O)c3ccccc32)ccc1Cl (stereo not given),inactive,–
Nc1nc2c(ncn2CCC(CO)CO)c(=O)[nH]1,inactive,–
NC(=O)c1c(Cl)cccc1Cl,inactive,–

Structure (SMILES),outcome,activation
CCCCCCOC(=O)c1ccccc1O,inactive,–
CCC(=O)c1cccc(Cl)c1,inactive,–
C/C=C1\C(=O)C[C@H]2[C@@H]3CCC4=CC(=O)CC[C@]4(C)[C@H]3CC[C@]12C,inactive,–
COc1nc(C)nc(N)n1,inactive,–
c1cc(CN2CCCCC2)cc(OCCCNc2nc3ccccc3s2)c1,inactive,–
CC(C)(C)OC(=O)N1C[C@@H](F)C[C@H]1C(=O)O,inactive,–
CCO[Si](C)(OCC)OCC,inactive,–
CC(=O)c1ccc(C)cc1,inactive,–
NC1CCN(c2cccc(Cl)n2)CC1,inactive,–
CCC(C)OC(=O)N1CCCCC1CCO (stereo not given),inactive,–
NC(=O)c1ncn([C@@H]2O[C@H](CO)[C@@H](O)[C@H]2O)c1N,inactive,–
CCCCN(CCO)CCO,inactive,–
CC(=O)N[C@@H](CCC(N)=O)C(=O)O,inactive,–
NC(=S)Nc1cccc2ccccc12,–,4.28% [at 6.01 µM] (inactive)
CCC(C)(C)C1CCC(OC)CC1 (stereo not given),inactive,–
CC(C)COC(=O)C(C)C,inactive,–
Cc1ccccc1C(=O)O,inactive,–
Nc1ccn(C2CO[C@H](CO)O2)c(=O)n1 (stereo not given in full),inactive,–
C=C[Si](OC)(OC)OC,inactive,–
CCCCCOC(=O)Nc1nc(=O)n([C@@H]2O[C@H](C)[C@@H](O)[C@H]2O)cc1F,inactive,–
